Most compounds without a hit are left out; they make up all but 3% or so of the library.
Bim-Mcl-1: human Bim-Mcl-1 interaction inhibition; Q07820; actives 0.1% (n = 190,000); inhibition, % at 10 µM; AID 1009; Bead-based flow cytometry, Bim peptide-Mcl-1 binding; in the data active = inhibition above about 40%
Target sequence (Q07820 whole entry, looked up): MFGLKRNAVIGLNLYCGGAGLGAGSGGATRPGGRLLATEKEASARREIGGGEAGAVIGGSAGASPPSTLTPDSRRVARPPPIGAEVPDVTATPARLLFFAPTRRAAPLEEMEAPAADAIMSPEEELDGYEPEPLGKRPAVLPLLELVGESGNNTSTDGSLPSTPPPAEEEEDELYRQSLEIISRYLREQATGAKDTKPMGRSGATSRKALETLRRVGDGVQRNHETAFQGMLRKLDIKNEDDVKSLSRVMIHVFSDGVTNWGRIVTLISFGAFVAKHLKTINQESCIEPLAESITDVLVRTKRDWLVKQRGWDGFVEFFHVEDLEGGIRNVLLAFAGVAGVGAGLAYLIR
Mcl1 Bid PPI: Mcl-1/Bid interaction inhibition. TR-FRET Mcl-1/Bid-Dy647 peptide binding, 1536-well. inhibition, % at 21.7 µM. actives 0.97% (n = 220,000);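 active = compounds that cut the binding signal by more than half at the single screening dose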;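 note: His-tagged Mcl-1 with europium anti-His antibody binding Bid BH3 peptide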
Mcl1 Noxa PPI: Mcl-1/Noxa interaction inhibition. TR-FRET Mcl-1/Noxa peptide binding, 2 h. inhibition, % at 21.7 µM. actives 1.5% (n = 220,000). AID 1022;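 active = compounds that cut the protein-peptide binding signal by more than 50% relative to plate controls in a single-dose test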;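 note: His-tagged Mcl-1 with rhodamine Noxa BH3 peptide and terbium anti-His antibody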
Arbovirus anti: blocks arbovirus infection; arbovirus infection cell-based antiviral screen; inhibition, % at 10 µM; actives 0.37% (n = 200,000); AID 1251; in the data active = inhibition above about 30%
14-3-3 Bad inh: disrupts binding of bovine 14-3-3 zeta to phospho-Bad peptide. P63103. TR-FRET 14-3-3zeta/Dy647-pBad peptide displacement, 1 h. inhibition, % at 21.7 µM. actives 0.71% (n = 220,000);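 active = inhibition above about 70%, limit read from the data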
Target sequence (P63103 whole entry, looked up): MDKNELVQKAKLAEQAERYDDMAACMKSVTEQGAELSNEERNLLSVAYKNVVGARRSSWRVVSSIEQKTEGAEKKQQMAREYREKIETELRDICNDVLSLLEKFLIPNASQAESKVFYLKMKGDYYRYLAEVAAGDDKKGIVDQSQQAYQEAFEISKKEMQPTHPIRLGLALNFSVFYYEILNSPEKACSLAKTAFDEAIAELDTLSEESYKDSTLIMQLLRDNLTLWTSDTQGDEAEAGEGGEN
A number is an active result; n = inactive; x = no result shown; [ ] = dose if it differs, or a comment.

SMILES	Bim-Mcl-1	Mcl1 Bid PPI	Mcl1 Noxa PPI	Arbovirus anti	14-3-3 Bad inh
CC1CN(Cc2c(O)ccc3c2oc(=O)c2ccccc23)CC(C)O1 (centres undefined)	x	n	n	x	83
O=C(c1cccnc1)N1CCN(Cc2cccc(Br)c2)CC1	n	n	n	n	71
O=C(O)CCn1cc(/C=C/C(=O)c2ccc(Cl)cc2)c(-c2ccc(Br)cc2)n1	n	n	n	46	n
COC(=O)c1ccc(OCc2cc(=O)n3ccsc3n2)cc1	n	65.0	n	n	n
CC(Oc1ccc2ccc(=O)oc2c1)C(=O)c1ccccc1 (centres undefined)	n	51.6	n	n	n
CN1CCN(C2=C(Cl)C(=O)C(c3cnc(N4CCCCC4)s3)=C(Cl)C2=O)CC1	n	79	98	n	83[fluorescence artefact?]
CN(C)S(=O)(=O)c1cccc(-c2nn(-c3ccccc3)cc2/C=C(\C#N)c2nc3ccccc3[nH]2)c1	n	n	n	n	n
COc1cccc(C2C3=C(N=c4s/c(=C\c5cccc(O)c5)c(=O)n42)c2ccccc2CC3)c1OC (centres undefined)	n	n	n	n	n
CCOC1=NN(c2ncc(C(F)(F)F)cc2Cl)C(=O)/C1=C/N(C)C	n	n	n	n	n
CCOC(=O)/C(C#N)=C\c1cc(OC)c(OC)cc1[N+](=O)[O-]	n	n	n	n	n
Cc1cc(C)cc(-n2c(C)nc3cc(C(=O)O)ccc32)c1	n	n	n	n	n
Cc1ccc(S(=O)(=O)ON2C(=O)c3ccccc3C2=O)c(C)c1	n	n	70.9	n	n
CCOc1ccccc1Nc1nc(-c2sc(NC(=O)c3cccc(Cl)c3)nc2C)cs1	n	n	n	n	70.7
c1ccc(-c2cnnc(SCc3cn4cccnc4n3)n2)cc1	n	n	n	n	78
CN(C)CCCNc1ccc(S(N)(=O)=O)cc1[N+](=O)[O-]	n	n	n	n	n
O=C(CSc1nc2c(cnn2-c2ccc(F)cc2)c(=O)[nH]1)N1CCCc2ccccc21	n	94	n	n	n
CCc1ccc(-n2cccc2/C=C2/C(=N)N3C(=NC2=O)SN=C3S(C)(=O)=O)cc1	n	n	93.9	n	n
COc1ccc(-c2nc(-c3ccccc3)c(-c3cc([N+](=O)[O-])ccc3C)[nH]2)cc1O	n	n	n	n	n
COc1ccc(N2CCN(CC(=O)NC(=O)NCc3ccco3)CC2)cc1	n	n	n	n	n
CC(C)(C)C(=O)NNc1nc(-c2ccccc2)c2cc(Br)ccc2n1	n	97.1	n	n	n
CC(=O)c1c(N2CCOCC2)nc2ccc(Br)cc2c1-c1ccccc1	x	n	n	x	n
Cc1ccc(-c2cc(C(=O)Nc3ccccn3)c3ccccc3n2)o1	n	n	82	n	n
CCOC(=O)C1CCN(Cc2ccc(Cl)c(Cl)c2)CC1	n	n	n	n	n
CC(=O)Nc1cccc(C(=O)/C=C/c2ccc(/C=C/C(=O)c3cccc(NC(C)=O)c3)cc2)c1	n	59	n	n	n
CN1CCN(CCC(=O)Nc2ccc(OCc3ccccc3)cc2)CC1	n	n	n	n	n
SMILES	Bim-Mcl-1	Mcl1 Bid PPI	Mcl1 Noxa PPI	Arbovirus anti	14-3-3 Bad inh
CN1CCN(C(=O)CSc2nc(-c3cccs3)ccc2C#N)CC1	n	n	55.9	n	n
CCOC(=O)C1CCN(Cc2ccc(F)cc2)CC1	n	51	n	n	n
Cc1ccc(C(=O)CN(C(=O)c2ccc(Cl)c(Cl)c2)N2C(=O)C3C4C=CC(C4)C3C2=O)cc1 (centres undefined)	n	80.3	x	n	n
COCCN1CCn2c(nc3cc(NC(=O)Cn4nc(C)c5ccccc5c4=O)ccc32)C1	x	n	66.4	x	n
O=C1OC(c2cccs2)=N/C1=C/c1ccc(-c2cccc(C(=O)O)c2)o1	n	79	96	n	76
COc1cc2c(cc1OC)CN(CC(=O)Nc1ccc(S(=O)(=O)N(C)C)cc1)CC2	n	n	n	n	n
Nc1nc(SCC(=O)Nc2ncc(C(F)(F)F)cc2Cl)n[nH]1	n	n	n	n	n
CC(C)CN(CC(C)C)C(=S)NC1CCCCC1	n	93	n	n	n
O=C(NCCN1CCOCC1)c1cc(Sc2ccccc2Cl)nc2ccccc12	n	n	n	n	n
Cc1nc(NC(=O)c2ccccc2)sc1-c1csc(Nc2cccc(F)c2)n1	n	n	55.5	n	70.6
O=C(Nc1cccc([N+](=O)[O-])c1)c1cccc(C(=O)Nc2cccc([N+](=O)[O-])c2)c1	x	53	62	x	n
CC(=O)Nc1ccc(NC(=O)C2CC(=O)N(c3ccccc3Cl)C2)cc1 (centres undefined)	n	n	n	n	n
Oc1cccc(C=NCc2ccccc2)c1O	n	n	n	n	n
Cc1cccc(NC(=O)CC2NCCNC2=O)c1 (centres undefined)	n	n	n	n	n
COc1ccc(C)cc1-n1nnnc1SCC(=O)NC(=O)NCc1ccco1	n	n	62	n	n
Cc1ccc(C(=O)NCCCn2ccnc2)o1	n	62	n	n	n
COc1ccc(NC(=O)N2CCN(c3ccc([N+](=O)[O-])cc3)CC2)cc1OC	n	n	n	n	n
CN1CCN(c2nc3c(c(=O)[nH]c(=O)n3C)n2CCSc2nnnn2-c2ccccc2)CC1	x	n	n	x	n
O=C(NCC1CCCO1)c1ccc(Oc2ccc([N+](=O)[O-])cc2Cl)cc1 (centres undefined)	n	n	n	n	n
Cc1cccc(N2CCN(c3ccc(NC(=O)/C=C(/C(=O)O)c4ccccc4)cc3)CC2)c1	n	n	52	n	n
O=C(O)c1ccccc1CSc1ccccn1	n	n	n	32.5	n
C#CCCCCCCC#CCN(C)C	n	54.9	n	n	n
O=C(c1sc2cc([N+](=O)[O-])ccc2c1Cl)N1CCOCC1	n	n	n	n	n
Cc1cccc(N/C(N)=N/c2nc(C(F)(F)F)cc(C(F)(F)F)n2)c1	n	n	n	n	n
COc1ccc(OC)c(/C=N/NC(=O)CN2CCSCC2)c1	n	n	n	n	n
SMILES	Bim-Mcl-1	Mcl1 Bid PPI	Mcl1 Noxa PPI	Arbovirus anti	14-3-3 Bad inh
CCNC(=S)N=Nc1c(O)[nH]c2ccc([N+](=O)[O-])cc12	n	n	n	n	n
O=C(CN1C(=O)C2CC=CCC2C1=O)Nc1ccc(S(=O)(=O)N2CCOCC2)cc1 (centres undefined)	n	n	n	n	n
N#C/C(=C1/CCCCCN1)c1nc2ccccc2s1	n	98	n	n	n
CC(NC(=S)NCCN1CCOCC1)C12CC3CC(CC(C3)C1)C2 (centres undefined)	n	n	n	n	n
COc1ccc2[nH]c3c(=O)n(Cc4ccc(C(=O)N5CCCC5)cc4)c(=S)[nH]c3c2c1	n	n	78	n	n
Fc1cccc2sc(Nc3nc4cc5c(cc4s3)OCO5)nc12	n	n	n	n	n
COc1ccc(C(=O)NCCc2nnc(SCC(=O)Nc3ccccc3F)n2C)cc1	n	n	n	n	n
COc1cc(S(=O)(=O)Nc2cccc(C)c2)ccc1NC(=O)c1ccncc1	n	94.6	n	n	n

Screens: PubChem BioAssay, several laboratories
